Test results: PubChem BioAssay (NCATS)
Records with an inconclusive call do not appear. Values without a mark were called inactive. Active and inactive are the calls of the source. The call rests on the fitted dose curve; in most records, active means well fitted curve in the direction sought with a large enough effect; inconclusive means small, poorly fitted or top-dose-only effect, or another doubt; inactive means no such curve, though single readings can be large; an effect the other way counts as inactive or inconclusive.

Key:
[1] = molecular target: Rap guanine nucleotide exchange factor 3 (Homo sapiens) (UniProt O95398); experiment: Confirmatory qHTS for antagonist of cAMP-regulated guanine nucleotide exchange factor 3 (EPAC1) (AID 1645880); further: nearly all actives have a fitted effect of over 55% in size
Rap guanine nucleotide exchange factor 3 (Homo sapiens), sequence (O95398 whole entry, looked up): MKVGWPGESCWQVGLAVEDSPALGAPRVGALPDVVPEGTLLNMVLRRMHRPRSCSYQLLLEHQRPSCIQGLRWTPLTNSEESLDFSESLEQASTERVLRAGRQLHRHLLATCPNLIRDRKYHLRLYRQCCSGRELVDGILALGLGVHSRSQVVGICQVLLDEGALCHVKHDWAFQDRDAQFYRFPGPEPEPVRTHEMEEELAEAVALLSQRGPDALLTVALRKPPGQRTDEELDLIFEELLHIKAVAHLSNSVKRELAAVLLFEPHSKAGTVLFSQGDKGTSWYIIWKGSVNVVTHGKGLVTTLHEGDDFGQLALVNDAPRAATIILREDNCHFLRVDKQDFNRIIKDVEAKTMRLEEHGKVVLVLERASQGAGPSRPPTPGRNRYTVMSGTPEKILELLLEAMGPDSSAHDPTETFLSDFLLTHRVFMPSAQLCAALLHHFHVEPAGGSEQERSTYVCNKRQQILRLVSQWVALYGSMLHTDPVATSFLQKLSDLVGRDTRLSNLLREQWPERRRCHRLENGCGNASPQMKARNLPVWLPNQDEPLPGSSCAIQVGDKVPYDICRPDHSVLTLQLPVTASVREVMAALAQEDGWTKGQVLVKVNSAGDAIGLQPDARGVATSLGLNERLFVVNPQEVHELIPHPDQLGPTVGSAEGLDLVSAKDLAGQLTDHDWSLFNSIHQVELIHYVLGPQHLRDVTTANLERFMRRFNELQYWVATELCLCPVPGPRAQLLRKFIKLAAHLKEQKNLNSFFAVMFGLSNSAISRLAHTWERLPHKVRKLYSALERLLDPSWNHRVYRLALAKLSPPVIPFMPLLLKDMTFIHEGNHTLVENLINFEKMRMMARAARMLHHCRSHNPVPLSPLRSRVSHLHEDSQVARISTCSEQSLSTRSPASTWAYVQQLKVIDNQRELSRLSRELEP
Summary of the method: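 Nucleotide exchange uses 100 nM EPAC1, 250 nM RAP1B-BODIPY-GDP and 50 uM GDP, with compounds in a concentration-titration series. After 5 min at room temperature, fluorescence (480 nm ex/540 nm em) is read every 5 min for 30 min. Data are normalized to control ATA and DMSO.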

[2] = molecular target: Rap guanine nucleotide exchange factor 3 (Homo sapiens) (UniProt O95398); experiment: Confirmatory qHTS for agonist of cAMP-regulated guanine nucleotide exchange factor 3 (EPAC1) (AID 1645881); further: nearly all actives have a fitted effect of over 75% in size;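 on activation: EPAC1 catalysed release of BODIPY-GDP from Rap1B seen as fluorescence loss; 100% = effect of cAMP agonist control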
[3] = molecular target: Rap guanine nucleotide exchange factor 4 (Homo sapiens) (UniProt Q8WZA2); experiment: Confirmatory qHTS for agonist of cAMP-regulated guanine nucleotide exchange factor 4 (EPAC2) (AID 1645884);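 further: nucleotide exchange releases bodipy-GDP from Rap1 and this lowers its fluorescence; nearly all actives have a fitted effect of over 65% in size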; on activation: on the % scale 0 is the no-effect control and ±100 the full control effect
Rap guanine nucleotide exchange factor 4 (Homo sapiens), sequence (Q8WZA2 whole entry, looked up): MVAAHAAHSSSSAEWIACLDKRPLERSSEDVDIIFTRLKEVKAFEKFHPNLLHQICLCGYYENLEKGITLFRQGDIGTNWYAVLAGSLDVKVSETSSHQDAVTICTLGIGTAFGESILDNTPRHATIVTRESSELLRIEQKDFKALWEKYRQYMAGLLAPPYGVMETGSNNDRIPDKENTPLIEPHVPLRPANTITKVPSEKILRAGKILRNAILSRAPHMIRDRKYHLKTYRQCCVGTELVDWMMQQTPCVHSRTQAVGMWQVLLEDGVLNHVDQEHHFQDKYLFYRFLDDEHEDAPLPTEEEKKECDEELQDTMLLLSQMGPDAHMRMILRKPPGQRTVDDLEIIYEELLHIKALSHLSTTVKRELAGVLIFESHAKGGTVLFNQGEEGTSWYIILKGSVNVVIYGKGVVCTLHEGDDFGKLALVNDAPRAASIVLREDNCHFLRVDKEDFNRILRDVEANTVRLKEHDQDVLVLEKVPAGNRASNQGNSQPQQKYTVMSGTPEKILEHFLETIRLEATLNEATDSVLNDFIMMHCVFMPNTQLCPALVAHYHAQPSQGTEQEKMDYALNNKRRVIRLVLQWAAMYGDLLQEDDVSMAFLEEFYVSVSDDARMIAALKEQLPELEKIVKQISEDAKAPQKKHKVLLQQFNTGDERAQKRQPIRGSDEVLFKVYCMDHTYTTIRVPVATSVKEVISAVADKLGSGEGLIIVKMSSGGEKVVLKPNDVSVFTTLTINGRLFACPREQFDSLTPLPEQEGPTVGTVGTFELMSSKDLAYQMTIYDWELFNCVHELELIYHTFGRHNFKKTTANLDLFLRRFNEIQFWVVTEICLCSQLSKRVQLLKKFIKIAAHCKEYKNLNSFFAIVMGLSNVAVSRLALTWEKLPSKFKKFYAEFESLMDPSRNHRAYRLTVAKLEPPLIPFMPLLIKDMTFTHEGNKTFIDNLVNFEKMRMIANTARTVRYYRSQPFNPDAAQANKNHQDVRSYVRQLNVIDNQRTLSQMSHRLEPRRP

[4] = molecular target: Rap guanine nucleotide exchange factor 4 (Homo sapiens) (UniProt Q8WZA2); experiment: Confirmatory qHTS for antagonist of cAMP-regulated guanine nucleotide exchange factor 4 (EPAC2) (AID 1645885); further: nearly all actives have a fitted effect of over 25% in size
[5] = molecular target: Rap guanine nucleotide exchange factor 3 (Homo sapiens) (UniProt O95398); experiment: Counterscreen qHTS for agonist of cAMP-regulated guanine nucleotide exchange factor 3 (EPAC1) (AID 1645889); further: nearly all actives have a fitted effect of over 40% in size; on activation: % of control where 0% means no effect
Summary of the method: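 Measured: fluorescence of BODIPY-GDP bound to Rap1B, which falls as exchange proceeds. Conditions include 50 uM competing GDP, 5 and 30 min reads, and a later cAMP challenge for antagonist detection.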
Potency means the concentration at half of the fitted maximal effect.

With O=C(O)c1ccc(N/N=C/c2c(F)cccc2Cl)cc1 the Potency [1] was “inactive”, the Potency [2] was “inactive” and the activation [3] was 2.99% [at 17.1 µM, percent relative to cAMP agonist control]. The Potency [4] was “inactive” and the activation [5] was 3.47% [at 30.8 µM].

In the case of CCN(CC)c1ccc2cc(-c3nnc(Nc4ccc(C)cc4)s3)c(=O)oc2c1, the Potency [2] is reported as 112 µM (active), the Potency [3] is reported as 35.5 µM (active) and the Potency [4] is reported as 5.36 µM (active).

For O=C1NC(=O)C2(N1)C(=O)c1cccc3cccc2c13 (stereo not drawn), the Potency [1] was “inactive”, the Potency [2] was 112 µM (active) and the Potency [3] was 100 µM (active). The Potency [4] was 47.8 µM (active) and the Potency [5] was 44.7 µM (active).

O=c1oc2cc(O)ccc2cc1-c1nc2ccccc2o1 was tested, and the Potency [1] was “inactive”, the Potency [2] was 100 µM (active) and the Potency [3] was 112 µM (active). For the same compound, the Potency [4] was 84.9 µM (active) and the Potency [5] was 70.8 µM (active).

O=C(Nc1ccc(Cl)cc1C(=O)O)c1ccc2c(c1)C(=O)N(Cc1ccco1)C2=O was tested, and the Potency [1] was 39.8 µM (active), the Potency [2] was “inactive” and the activation [3] was -2.6% [at 17.1 µM, percent relative to cAMP agonist control]. For the same compound, the Potency [4] was “inactive” and the activation [5] was 16.2% [at 30.8 µM].
